Compounds without any hit were thinned out: in the full panel of roughly 83,000, 20% have a hit.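 Testing used 96-well plates and a 48-hour single-concentration exposure. Example: -40 means 40% of the starting cells died.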 Active and inactive are the calls of the source.
System: NCI-H23 lung
Assay: NCI-60 one-dose screen, 48 h (100 = growth as untreated, 0 = no growth, -100 = all killed)
Details: 10 µM unless noted
Description: Growth inhibition of the NCI-H23 human Non-Small Cell Lung tumor cell line is measured as a screen for anti-cancer activity. Cells are grown in 96 well plates and exposed to the test compound for 48 hours. Compounds are tested at a single concentration, which is 10^-5 M for most compounds. The reported endpoint is percent growth (GI% or GIPRCNT), where numbers from 0 - 100% represent growth inhibition, and numbers from -100% - 0 represent cell death. For example, a value of 40 represents 60% growth inhibition. A value of 0 means no net growth occurred over the course of the experiment. A value of -40 indicates 40% of cells at the beginning of the experiment died by the end of the experiment. A value of -100 means all cells are dead at the end of the experiment.
NCI-60 Human Tumor Cell Lines Screen was performed using the standard one-dose NCI protocol, which is described in more detail at https://dtp.cancer.gov/discovery_development/nci-60/default.htm.
Compounds with GIPRCNT values below 10 were considered active. Activity score was based on GIPRCNT using the following formula: […]
Score is 0 for GIPRCNT values of 100 or above, 50 for GIPRCNT values of 0, and 100 for GIPRCNT values of -100.

Row | Structure (SMILES) | growth
1 | O=C(/C=C/c1cccc(Cl)c1)c1ccc(Nc2nc(Nc3ccc(F)cc3)nc(Nc3ccc(Cl)cc3)n2)cc1 | 97.9% (inactive)
2 | CC(C)=CCCC(C)c1ccc(C)c2c1OCN(CCCCCO)C2 (stereo not given) | 91.3% (inactive)
3 | Cc1ccc(C(=O)c2ccc(CC(=O)N/N=C/c3ccccc3O)n2C)cc1 | 82.9% (inactive)
4 | COc1ccc2c(c1)CC[C@H](O)/C2=C/c1cc(OC)c(OC)c(OC)c1 | 30.3% (inactive)
5 | COc1cc(-c2csc(NC(=O)c3ccc(N4CCOCC4)c(C(F)(F)F)c3)n2)cc(OC)c1OC | 15.7% (inactive)
6 | O=C(Nc1ccccc1O)c1ccc(CNC(=O)c2sccc2Nc2ccnc(C(F)(F)F)c2)cc1 | 51.7% (inactive)
7 | CCCCCC(/C=N\NC(=S)N/N=C/C(=C/c1ccccc1)CCCCC)=C\c1ccccc1 | 70.6% (inactive)
8 | CCCCCCCCCCCCCCCCOCCCOP(=O)(O)C1CCCN(O)C1=O (stereo not given) | 18.5% (inactive)
9 | COc1cccc(/C=C2\COc3ccc(O)c(O)c3C2=O)c1 | 47% (inactive)
10 | CCOC(=O)c1cc(C(=O)c2cc(OC)c(OC)c(OC)c2)n2ncccc12 | 38% (inactive)
11 | O=C(O)c1cn(C2CC2)c2cc(N3CCN(Cc4ccc5ccccc5c4O)CC3)c(F)cc2c1=O | 26.4% (inactive)
12 | Oc1c(Br)cc(Br)c2ccc(Cn3cc(-c4ccc(C(F)(F)F)cc4)nn3)nc12 | 84.7% (inactive)
13 | COCCNC(=O)Nc1ccc2nc(-c3cccs3)c(-c3cccs3)nc2c1 | 90% (inactive)
14 | C[C@@H](CO)[C@@H]1CCC=C2CC[C@]3(C)[C@H](CC[C@@H]4[C@@]5(C)CCCNC(C)(C)[C@@H]5CC[C@]43C)[C@H]21 | 67.9% (inactive)
15 | CCN1C(=O)N(CC)C2C1NN=c1s/c(=C\c3ccccc3F)c(=O)n12 (stereo not given) | 31.9% (inactive)
16 | COc1ccc(/C=C(\C#N)n2nnc3cc(Cl)ccc32)cc1 | 8.62% (active)
17 | O=S(=O)(NCCNc1nccc(-c2c(-c3ccc(F)c(O)c3)nc3occn23)n1)c1ccc(Cl)cc1 | 80.3% (inactive)
18 | CC1CCN(CCOc2ccc(CNc3ccc4nc(CCC5CCCCC5)[nH]c4c3)cc2)CC1 | 71.7% (inactive)
19 | CN(c1cc2ncc(=O)[nH]c2cc1NC(N)=NCc1ccc(Cl)cc1)C1CCCCC1 | 88.1% (inactive)
20 | O=C1/C(=C/c2ccccc2O)CC/C1=C\c1ccccc1O | 59.8% (inactive)

Row | Structure (SMILES) | growth
21 | CC/C=C\C[C@H](O)C/C=C1/C(=O)C=C[C@@H]1C/C=C\CCCC(=O)N(C)C | -27% (active)
22 | CC1CCN(S(=O)(=O)c2ccc(S(=O)(=O)N3CCCC(c4nc5c(nnn5Cc5cccc(Cl)c5)c(=O)[nH]4)C3)cc2)CC1 (stereo not given) | 65.4% (inactive)
23 | C#COc1cccc(Nc2c(C#N)cnc3ncc(NC(=O)CCl)cc23)c1 | 59.6% [6.25 µM] (inactive)
24 | COc1ccc(Cc2cnc(NC(=O)c3cc(C)oc3C)s2)cc1 | 59.5% (inactive)
25 | CSc1nc2ccccc2cc1/C=C1/C=C(c2ccccc2)NC1=O | 87.4% (inactive)
26 | NC(=O)c1ccc(-c2c3ccccc3cc3c2ccc2ccccc23)cc1 | 70.7% (inactive)
27 | O=C(CSc1nc2sc3c(c2c(=O)n1-c1ccccc1)CCCCC3)N/N=C/c1cccc([N+](=O)[O-])c1 | 54.4% (inactive)
28 | N=C(N)c1ccc(-c2ccc(-c3ccc(Cl)c(Cl)c3)s2)nc1 | 67.6% (inactive)
29 | CCn1cc(C(=O)O)c(=O)c2cc(F)c(N3CCN(CC(=O)Nc4ccc(S(=O)(=O)Nc5nccc(C)n5)cc4)C(C)C3)c(F)c21 (stereo not given) | 103% (inactive)
30 | CCOC(=O)n1ccn(C)c1=S | 107% (inactive)
31 | COc1ccc(/C=N/NC(=O)c2ccc(-n3cc(-c4ccccc4)nn3)cc2)cc1OC | 95.2% (inactive)
32 | O=C1NC(=C(Cl)Cl)/C(=N\S(=O)(=O)NCc2ccccc2)N1 | 104% (inactive)
33 | O=C(CN1C(=O)NC2NC(=O)NC21)N/N=C/c1ccccc1[N+](=O)[O-] (stereo not given) | 106% (inactive)
34 | Cc1ccc(C)n1-c1ccccc1-n1c(C)ccc1C | 107% (inactive)
35 | Cc1ccc(Nc2cc(N)nc(N)n2)cc1Cl | 87.6% (inactive)
36 | N#Cc1c(-c2ccccc2)[nH]c2ncc(-c3ccccc3)n2c1=O | 76.9% (inactive)
37 | CN(C)CC(C)(C)C(=O)/C=C/c1ccccc1 | -28.8% [25 µM] (active)
38 | Cc1nc2sc(C(=O)Nc3cccc(Br)c3)c(N)c2cc1C(O)c1ccccc1 (stereo not given) | 25.1% (inactive)
39 | OCCn1cc(-c2nc(-c3c[nH]c4ncccc34)cs2)c2cc(F)ccc21 | 76.2% (inactive)
40 | Oc1c(I)cc(I)cc1CNCc1ccccn1 | 52.4% (inactive)
